Bioassay records as filed in PubChem.
In the library only some 6.2% were active in any assay of this set; here they are far more common.
Lassa entry inh: qHTS for Inhibitors of binding or entry into cells for Lassa Virus; Lassa virus pseudotype entry inhibition, cell reporter; Potency, µM (doses to about 37.9 µM), for inactives: at the highest dose activity change, negative = inhibition, usual class: inhibitors; actives 1.2% (n = 300,000); AID 540256, 2011; calls by dose curve; tested in HEK293 cells; further: potency means the concentration at half of the fitted maximal effect; nearly all actives have a fitted effect of over 50% in size
FMDV inh: High Throughput Screening for Foot and Mouth Disease Virus Antivirals | FMDV antiviral cell-based qHTS | Potency, µM (doses to about 57.9 µM), without a hit: top-dose activity change, negative = inhibition, usual class: inhibitors | actives 1.2% (n = 410,000) | AID 1159524, 2015; calls by dose curve; tested in HEK293T cells; further: read-out not given here; potency means the concentration at half of the fitted maximal effect; nearly all actives have a fitted effect of over 45% in size
Marburg entry inh: qHTS for inhibitors of binding or entry into cells for Marburg Virus. Marburg virus pseudotyped entry inhibition, cell reporter. Potency, µM (series often up to 37.8 µM), without a hit: top-dose activity change, negative = inhibition, usual class: inhibitors. actives 1.8% (n = 300,000); calls by dose curve; tested in HEK293 cells; further: potency means the concentration at half of the fitted maximal effect
HCMV inh: qHTS Assay for inhibitors of the human cytomegalovirus (HCMV). activity change, negative = inhibition, % at 57.5 µM. HFF cells, HCMV-luciferase reporter, 72 h; hits give low values. actives 4.5% (n = 410,000); in the data active means activity change below about -60%; inconclusive means no clear call, values can overlap the other calls; inactive means above about -39%
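Steps: HFFs plated, 16 h 37C; compounds added; HCMV-luciferase added to MOI 1 PFU/cell; 72 h 37C; OneGlo reagent, 5 min room temperature; luminescence read, normalized to controls.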
Active calls of the source: *; ? = inconclusive; nt = no result shown; + = active, no number; [ ] = another dose, or the depositor's remark. On the % scale 0 is the no-effect control and ±100 the full control effect.

SMILES	Lassa entry inh	FMDV inh	Marburg entry inh	HCMV inh
Cc1occc1C(=O)NCCN1Cc2ccccc2OC(c2ccccc2F)C1 (stereo unspecified)	nt	4%	nt	nt
CCCOc1ccc(F)cc1-c1cc(C(=O)Nc2cc(OC)c(OC)c(OC)c2)[nH]n1	nt	?	nt	-16
NC(=O)NC(=O)COC(=O)/C=C/c1cccc(Br)c1	nt	-8%	nt	46
Cc1ccc(S(=O)(=O)N2C[C@@H](C)[C@]3(C2)[C@H](O)[C@H](OC(=O)Nc2c(C)noc2C)C[C@H]2C(=O)N(c4ccccc4)C(=O)[C@H]23)cc1	nt	0%	nt	-15
Cc1nn(-c2nccs2)c2c1C(=O)CC(C)(C)C2Br (stereo unspecified)	nt	8%	nt	-70*
COC(=O)CC1Oc2ccc(F)cc2-n2cc(-c3ccc(Cl)cc3)nc21 (stereo unspecified)	-2%[46.1 µM]	1%	-7%[46.1 µM]	-29
c1coc(CNc2c3c(nc4ccccc24)CCC3)c1	-2%	?	?	-69*
Cc1cc(Nc2ccc3c(c2)OCCO3)c2cc(Cl)ccc2n1	9%	40µM*	-26%	-93*
Nc1nonc1-n1nnc(C(=O)N/N=C/c2ccc(Br)cc2)c1-c1ccc2c(c1)OCO2	-5%[46.1 µM]	15%	?	+
CCCCC(=O)N1c2ccccc2C(C)(c2ccccc2)CC1(C)C (stereo unspecified)	?	-26%	-26%[46.1 µM]	-7
CCc1ccc(-c2nc(CN3CCC(C(=O)N4CCN(c5ccccn5)CC4)CC3)c(C)o2)cc1	?	25µM*	?	-16
O=C(c1ccc(S(=O)(=O)N2CCCC2)cc1)N1CCN(c2cccc(Cl)c2)CC1	?	?	?	-28
COCCN(CCOC)Cc1cc(=O)oc2cc(C)c(C)cc12	nt	-11%	?	20
COc1ccc([C@H]2C[C@H](O)[C@@H](n3cc(COC(=O)c4ccccc4)nn3)CN2C(=O)C2CCCCC2)cc1	nt	-16%	?	-83*
CC1=CN2C(=N)/C(=C/c3ccc([N+](=O)[O-])o3)C(=O)N=C2S1	-14%	25µM*	?	-96*
O=C(NCc1ccco1)C1CCCN(S(=O)(=O)c2ccc(-n3cnnn3)cc2)C1 (stereo unspecified)	0%	-8%	-23%	-1
CC(C)c1c(C(=O)N/N=C/c2ccc3c(c2)OCO3)nnn1-c1nonc1N	nt	-3%	nt	?
CCOC(=O)c1ccc(NC(=O)CCc2nc(-c3ccccc3)no2)cc1	?	20µM*	?	-3
CCOC(=O)C1=CCN(S(=O)(=O)c2cccc(Cl)c2)C1c1ccc(Cl)c(Cl)c1 (stereo unspecified)	nt	nt	nt	-15
Nc1ncnc2c1ncn2C1O[C@H](CO)[C@@H](O)[C@@H]1O (stereo partly specified)	nt	0%	nt	35
Cc1cc(C)cc(OC(=O)c2cc(-c3ccc(Cl)cc3)on2)c1	-5%[46.1 µM]	-18%	4%[46.1 µM]	-1
Cn1c(=O)c2c(ncn2CCOc2cccc(Br)c2)n(C)c1=O	nt	?	nt	-71*
COc1cc(C(=O)O/N=C2/C=C(C)C(=O)C=C2C)cc(OC)c1OC	4%[46.1 µM]	-17%	-6%[46.1 µM]	-33
COc1ccc(-c2cn[nH]c2-c2ccc(OCc3ccc([N+](=O)[O-])cc3)cc2O)cc1OC	nt	16µM*	nt	-96*
COc1ccc(CCNC(=O)c2ccc(Cl)c(S(=O)(=O)N(C)c3ccccc3)c2)cc1	?	28µM*	?	-68*
SMILES	Lassa entry inh	FMDV inh	Marburg entry inh	HCMV inh
CCN1C(=O)[C@H]2[C@H]3[C@H](O)[C@H](O)C/C(=N\OCC[C@@H]4C=C[C@H](OC(C)=O)[C@@H](COC(C)=O)O4)[C@@H]3CC[C@H]2C1=O	nt	nt	-15%[14.2 µM]	nt
COc1cccc(NC2c3ccccc3C(=O)N2Cc2ccco2)c1 (stereo unspecified)	nt	-23%	nt	0
CCOC(=O)[C@@H](C)N1[C@H](C)[C@H](c2ccccc2)Oc2cc(Br)ccc2S1(=O)=O	nt	nt	4.4µM*	nt
O=C(NCCc1ccc(Cl)cc1)c1cc2c(s1)-c1ccccc1OC2	nt	0%	11%[46.1 µM]	-23
COC(=O)N[C@@H](C=Cc1ccccc1)C(C(=O)OC)=C(C)NCc1ccccc1	nt	nt	-22%[14.2 µM]	nt
CCCNC(=O)OC[C@H]1O[C@H](CCON=C2C[C@@H](O)[C@@H](O)[C@@H]3[C@H]4C(=O)N(CC)C(=O)[C@@H]4CC[C@H]23)C=C[C@H]1Oc1ccc(OC)cc1	nt	nt	0%[14.2 µM]	nt
CCCCN=CC1=C(O)CC(c2ccccc2)CC1=O (stereo unspecified)	-24%	5%	?	-62*
CSc1ccc(C(=O)N2CCc3c(cnc(C)c3CNC(=O)c3cncs3)C2)cc1	nt	11%	nt	nt
Cc1ccc(NC(=O)c2ccc(N/N=C/c3cccc(O)c3)c([N+](=O)[O-])c2)cc1	?	0%	?	-87*
O=C(c1ccccc1)c1ccc(OCCn2cnc3ccccc3c2=O)cc1	25µM*	?	-14%	33
Cc1ccc(-c2onc(C)c2C)cc1S(=O)(=O)N1CCc2ccccc21	-10%[46.1 µM]	?	nt	?
COc1cc(OC)c(NS(=O)(=O)c2ccc3c(c2)NC(=O)CCS3)cc1Cl	-28%[46.1 µM]	-29%	nt	-63*
CCOC(=O)c1c(-c2ccccc2Cl)cn2ccccc12	13µM*	-6%	?	?
Oc1ccccc1N=Nc1ccccc1O	nt	56%	nt	-99*
N=C1S/C(=C\c2cccc3ccccc23)C(=O)N1c1ccc(F)cc1	8.9µM*	-21%	?	-71*
CN1CCN(c2nc3c(c(=O)n(C)c(=O)n3C)n2Cc2ccccc2)CC1	nt	-15%	nt	-30
COc1cc(C(=O)/C=C/c2cccnc2)ccc1O	?	?	?	12
N/C(=N/O)c1ccccc1N1CCC(Cc2ccccc2)CC1	nt	52%	nt	-91*
COc1ccc(C(=O)NC2CCCCCC2)cc1S(=O)(=O)N1CCCC1	20%	47%	27%[46.1 µM]	-63*
Cc1cc(C)n2cc(CSc3nnc(-c4ccccc4)c(-c4ccccc4)n3)nc2n1	nt	28µM*	nt	-9
COc1ccc(OCC(=O)NNc2c3ccccc3nc3ccccc23)cc1	?	22µM*	?	-75*
O=C1Cc2c([nH]c3ccc(Br)cc23)-c2ccccc2N1	?	22%	?	-75*
Cc1cccc(CNc2ccc(C(CC(N)=O)NC(=O)Cc3cccc4ccccc34)cc2[N+](=O)[O-])c1 (stereo unspecified)	nt	-24%	nt	-79*
COc1cc2c(cc1OC)C(COc1ccc3c(C)cc(=O)oc3c1)N(C(=O)c1ccccc1C)CC2 (stereo unspecified)	-16%[46.1 µM]	-28%	?	10
CC(=O)Nc1ccc(NC(=O)CSc2nc3ccccc3nc2N2CCC(C)CC2)cc1	?	9%	1%[46.1 µM]	-7
N#Cc1cccc(-c2csc(C(O)(c3ccccc3)C(F)(F)F)n2)c1 (stereo unspecified)	nt	8%	nt	-18
COC(=O)c1cn([C@@H]2C[C@@H](C(=O)Nc3cccc(SC)c3)N(C3CCCCCC3)C2)nn1	nt	-12%	nt	nt
CC(C)CNC(=O)C(=O)Nc1c2c(nn1-c1ccccc1)CS(=O)(=O)C2	25%[46.1 µM]	-4%	nt	-2
C[C@@H]1CN([C@@H](C)CO)C(=O)CCCn2nncc2CO[C@H]1CN(C)Cc1ccccc1	nt	-10%	nt	-1
CC(C)(C)C(=O)c1c(N)[nH]c(C(=O)c2ccccc2)c1-c1ccc(C(F)(F)F)cc1	nt	-20%	nt	-18
